Bioassay records: PubChem, Sanford-Burnham Center for Chemical Genomics
These entries were drawn from the full list.
TNAP pNPP inh: inhibitors of human tissue-nonspecific alkaline phosphatase; purified TNAP, pNPP hydrolysis, absorbance 405 nm; P05186; 21,000 tested, under 10 active; AID 615; inhibition, % at 20 µM;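 note: 0% = DMSO only wells and 100% = 1 mM levamisole wells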
Target sequence (P05186 whole entry, looked up): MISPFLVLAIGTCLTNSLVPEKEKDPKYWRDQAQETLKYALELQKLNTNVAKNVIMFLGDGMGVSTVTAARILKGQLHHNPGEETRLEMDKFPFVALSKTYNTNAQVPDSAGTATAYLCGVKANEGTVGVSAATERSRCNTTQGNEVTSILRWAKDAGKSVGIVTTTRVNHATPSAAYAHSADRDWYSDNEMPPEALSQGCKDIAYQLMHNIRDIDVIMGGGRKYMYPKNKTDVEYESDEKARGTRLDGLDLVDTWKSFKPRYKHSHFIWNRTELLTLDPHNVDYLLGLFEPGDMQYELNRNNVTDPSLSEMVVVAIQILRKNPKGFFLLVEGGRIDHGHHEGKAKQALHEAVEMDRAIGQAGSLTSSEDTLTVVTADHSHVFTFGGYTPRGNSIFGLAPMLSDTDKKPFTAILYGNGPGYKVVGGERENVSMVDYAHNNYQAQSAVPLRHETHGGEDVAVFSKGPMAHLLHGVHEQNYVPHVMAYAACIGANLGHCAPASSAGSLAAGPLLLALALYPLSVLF
TNAP inh Pi: human TNAP inhibition, phosphate detection; P05186; purified TNAP, pNPP, malachite green phosphate absorbance; inhibition, % at 20 µM; 21,000 tested, under 10 active; AID 614
* marks the source's active call; other numbers are inactive results.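 Rule for the calls: active = inhibition above 50% at the 20 µM single-dose screen; inactive = the rest.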

SMILES	TNAP pNPP inh	TNAP inh Pi
Cn1cc(NC(=O)c2cc(NC(=O)c3cc(NC=O)cn3C)cn2C)cc1C(=O)NCCC(=N)N	5	-15
Cc1cc(=O)oc(C)c1C(=O)N[C@@H]1CCCCNC1=O	3	8
O=C(CCN1C(=O)c2ccccc2S1(=O)=O)Nc1nc2c(s1)CCCC2	-2	9
CCCCC(CC)C(=O)Nc1ccccc1C(=O)NC(C)C (stereo not given)	0	12
COC(=O)c1ccccc1NC(=O)c1cc2ncc(Br)cn2n1	7	9
Cn1c(-c2ccccc2)cc2c3no[n+]([O-])c3ccc21	0	-20
COc1cccc(CSc2nnc(-c3ccco3)n2C)c1	-2	3
CSc1nsc(SCC(=O)N2CCN(c3ccccc3)CC2)n1	-2	3
CCCC(=O)Nc1ccc(NC(=O)c2ccco2)c(OC)c1	1	-14
COc1ccc(Cn2c(CCCO)nc3ccccc32)cc1OC	4	10
Cn1c(=O)c2c3c(sc2n2c(SCC(=O)c4ccc(Cl)cc4)nnc12)COC(C)(C)C3	5	10
Cc1c(/C(O)=C2/C(=O)C(=O)N(CCCN3CCOCC3)C2c2ccncc2)cnn1-c1ccccc1 (stereo not given)	0	0
COc1ccc(-c2cc3nc4n(c(=O)c3s2)CCOC4)cc1	4	5
Nc1ccccc1OCCOCCOCCOc1ccccc1N	-3	9
CCOC(=O)c1oc2ccc(S(=O)(=O)Nc3ccc4c(c3)n(C)c(=O)n4C)cc2c1C	2	19
Cc1ccc(NS(=O)(=O)c2cccc(C(=O)n3ncc(C#N)c3N)c2)c(C)c1	2	7
CN(CCC#N)CC(=O)Nc1ccc(NC(=O)CN(C)CCC#N)cc1	5	8
CCOC(=O)N1CCN(S(=O)(=O)N(C)C)CC1	5	7
COc1ccc(OC)c(C(=O)c2coc3ccc(O)cc23)c1	2	8
CC1CCc2cc(F)cc3c(O)c(C(=O)Nc4cnccn4)c(=O)n1c23 (stereo not given)	-1	-2
O=c1nc2n(c3c4c(sc13)CCC4)CCC2	0	6
COc1cccc(NC(=O)CSc2nncn2N)c1	9	1
Cc1nn(Cc2ccccc2)c2sc(C(=O)N3CCN(Cc4ccc5c(c4)OCO5)CC3)cc12	2	0
c1ccc(-c2nc3cc(Cc4ccc5oc(-c6ccccn6)nc5c4)ccc3o2)nc1	10	-4
O=C(NC1(C(F)(F)F)NC(=O)N(C2CCCCC2)C1=O)c1cccs1 (stereo not given)	3	10
SMILES	TNAP pNPP inh	TNAP inh Pi
Cc1nc(Nc2ncc3c(n2)CCCC3=O)nc2ccccc12	0	0
COc1ccc(NC(=O)Nc2ccccc2C(=O)N2CCCC2)cc1	1	7
CCCn1nnnc1NC(=O)CSc1ccc(Cl)cc1	1	-10
CCN(CC)S(=O)(=O)c1ccc(NC(=O)COc2c(OC)cccc2OC)cc1	-4	-17
C=CCn1cnc2c(c1=O)c1nc3ccccc3nc1n2-c1ccc(Cl)cc1	4	-2
C=C1[C@@H](C)C2[C@H](Cc3ccccc3)NC(=O)[C@]23OC(=O)CC[C@H](O)CCC[C@H](C)C/C=C/[C@H]3[C@@H]1O (stereo not given in full)	-9	-8
Cc1ccc(N2C(=O)CC3(CC4C=CC3C4)C2=O)cc1 (stereo not given)	2	7
CCn1c(SCc2nc(-c3ccc(OC)c(OC)c3)no2)nnc1-c1cccs1	1	19
Cc1cccc(OCCSc2cc(C)nc(N)n2)c1	-4	-1
CCC(=O)N1CCN(c2ccccc2NC(=O)COc2ccccc2Cl)CC1	-4	2
CCOc1cc(S(=O)(=O)N2CCN(Cc3ccccc3)CC2)ccc1Br	-2	0
COc1cc(OC)cc(C(=O)N2CCC(N3CCCCCC3)CC2)c1	2	-16
CN1C(=O)N(c2ccccc2)C(Nc2nncs2)C1(C)C (stereo not given)	6	10
O=C(CCN1CCN(c2ccccc2F)CC1)Nc1ccc2c(c1)OCO2	5	15
O=S(=O)(c1ccc2c(c1)OCCO2)N1CCC(O)(c2ccc(Cl)cc2)CC1	-3	9
COc1ccccc1NS(=O)(=O)c1cc(Cl)ccc1OC	7	-19
O=C(N1CCOCC1)N(CCN1CCOCC1)Cc1cccc(Cl)c1	0	0
COc1ccc(C2C3=C(CCCC3=O)Nc3nc4ccccc4n32)cc1OC (stereo not given)	0	12
Cn1c(=O)[nH]c(=O)c2c1nc(SCC(O)CO)n2Cc1ccccc1Cl (stereo not given)	3	9
O=C(c1cc2ccccc2oc1=O)N(Cc1ccc2c(c1)OCO2)Cc1ccco1	2	5
COc1cc(OC)nc(NC(=O)CSc2nnc(-c3ccccc3)n2C2CCCCC2)n1	2	13
O=C(NC1CCCCC1)C(c1cccs1)N(Cc1cccs1)C(=O)c1ccco1 (stereo not given)	5	8
COc1ccc(N(C(=O)Cn2nnc3ccccc32)C(C(=O)NCc2ccco2)c2cccnc2)cc1 (stereo not given)	-16	-4
c1ccc(CNn2c(N3CCOCC3)nc3ccccc32)cc1	2	10
Cc1c(Br)cc(-c2nnco2)cc1Br	6	-8
SMILES	TNAP pNPP inh	TNAP inh Pi
Cc1cc(C)nc(SCc2nnc(SCC(=O)NCc3ccco3)n2-c2ccccc2)n1	7	9
COc1ccc(S(=O)(=O)NCc2ccco2)c2ccccc12	6	5
CN1C(=O)C2(N=c3ccccc3=N2)c2ccccc21	2	7
O=S(=O)(NCCC1=CCCCC1)c1cccc(S(=O)(=O)N2CCOCC2)c1	2	8
Cc1cccc(-c2nnc3n2N=C(c2ccccc2Br)CS3)c1	4	11
O=C(O)CCc1cc(I)c(Oc2ccc(O)c(I)c2)c(I)c1	0	0
COc1ccc(NCC(=O)Nc2ccc(Cl)cc2C)c(OC)c1	6	6
CC(=NC1CCCCC1)C1=C(O)c2ccccc2C1=O	1	7
N#CC1=C(SCc2ccccc2Cl)NC(=O)C(C(N)=O)C1 (stereo not given)	4	-15
C=CCNC(=O)C1CCN(S(=O)(=O)c2ccc(Br)cc2)CC1	-1	3
Cc1cc(C)c2cc(CN(CC3CCCO3)S(=O)(=O)c3ccc4c(c3)OCCO4)c(=O)[nH]c2c1 (stereo not given)	5	12
COCCSc1ccccc1C(=O)NCc1ccco1	9	12
CCCCc1nnc(SCCSc2nnc(CCCC)n2N)n1N	4	14
CC(=O)NC12CC3CC(C1)CC(C(=O)OCC(=O)Nc1ncc(Cl)cc1Cl)(C3)C2	8	18
CCCCOc1ccc(/C(N)=N/O)cc1	2	-8
